High-throughput results deposited in PubChem by National Center for Advancing Translational Sciences (NCATS).
FMDV antiviral = High Throughput Screening for Foot and Mouth Disease Virus Antivirals | FMDV antiviral cell-based qHTS | Potency, µM (titrated, usually from 57.9 µM), for the others: at the highest dose activity change, negative = inhibition, most hits filed as inhibitors | 410,000 compounds, 1.2% hits | AID 1159524, 2015; calls by dose curve; tested in HEK293T cells; also: read-out not given here; potency is read from the fitted curve at half-maximal effect; nearly all actives have a fitted effect of over 45% in size
LASV entry inh = qHTS for Inhibitors of binding or entry into cells for Lassa Virus. Lassa virus pseudotype entry inhibition, cell reporter. 300,000 compounds, 1.2% hits. AID 540256, 2011. Potency, µM (series often up to 37.9 µM), for the others: at the highest dose activity change, negative = inhibition, hits mostly inhibitors; calls by dose curve; tested in HEK293 cells; also: potency is read from the fitted curve at half-maximal effect; nearly all actives have a fitted effect of over 50% in size
Marburg entry inh = qHTS for inhibitors of binding or entry into cells for Marburg Virus | Potency, µM (doses to about 37.8 µM), inactives show top-dose activity change, negative = inhibition, usual class: inhibitors | AID 540276, 2011 | Marburg virus pseudotyped entry inhibition, cell reporter | 300,000 compounds, 1.8% hits; calls by dose curve; tested in HEK293 cells; also: potency is read from the fitted curve at half-maximal effect
HCMV antiviral = qHTS Assay for inhibitors of the human cytomegalovirus (HCMV) | HFF cells, HCMV-luciferase reporter, 72 h; active compounds read low | activity change, negative = inhibition, % at 57.5 µM | 410,000 compounds, 4.5% hits | AID 1259415, 2018; in the data active = activity change below about -60%; inconclusive = no clear call, values can overlap the other calls; inactive = above about -39%
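Two compound doses tested in HFFs infected with HCMV-luciferase, MOI 1 PFU/cell, 72 h at 37C. Lysate luminescence read with OneGlo; data normalized against buffer-only and 10uM Salinomycin inhibitor controls.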
An asterisk follows results filed as active; ! = not confirmed by another sample; [ ] = another dose, or the depositor's remark. In the library only some 6.2% were active in any assay of this set; here they are far more common. % is scaled to controls: 0 for no effect and ±100 for the full control effect.

`O=C(c1ccccc1)c1coc2c1C(=O)c1ccccc1C2=O` gave FMDV antiviral inconclusive, Marburg entry inh inconclusive and HCMV antiviral 72.
For COc1ccc(CNC(=O)c2csc(N3CCN(CCc4ccccc4)C3=O)n2)cc1OC the results were HCMV antiviral -86*.
Screening COC(=O)C(c1ccccc1)(c1cn(Cc2ccccc2)c2ccccc12)C(Nc1ccccc1)c1ccccc1 (stereo unspecified) returned HCMV antiviral -21.
Oc1[nH]c2ccccc2c1N=Nc1c(F)c(F)c(Cl)c(F)c1F was read as FMDV antiviral -5% and HCMV antiviral -97*.
Screening COc1ccc2oc(=O)c(-c3csc(Nc4ccc(O)cc4)n3)cc2c1 returned FMDV antiviral inconclusive, LASV entry inh 10µM*, Marburg entry inh inconclusive and HCMV antiviral inconclusive.
`O=S(=O)(NCc1ccncc1)c1ccc(Br)s1` gave FMDV antiviral -16%, LASV entry inh -16%, Marburg entry inh inconclusive and HCMV antiviral -61*.
Screening O=C1NC(=S)NC(=O)C1=Cc1c(Cl)cccc1Cl returned FMDV antiviral 20µM*, LASV entry inh 0%[46.1 µM], Marburg entry inh 11%[46.1 µM] and HCMV antiviral -61*.
`CO[C@@H]1c2ccccc2[C@H]2C(C(=O)O)c3c(n(C)c4ccccc34)[C@H]2[C@H]1C` (stereo partly specified) gave Marburg entry inh 29%[14.2 µM].
For COc1ccc(CCNC(=O)Cn2nc(C)c3c(C)n(-c4ccc(C)cc4)nc3c2=O)c(OC)c1 the results were FMDV antiviral inconclusive, LASV entry inh inconclusive and HCMV antiviral -91*.
For CCOC(=O)c1ccccc1NC(=O)C1CCN(c2ncnc3sc(C)c(C)c23)CC1 the results were FMDV antiviral inconclusive, LASV entry inh -14% and Marburg entry inh 2%[46.1 µM].
Cc1cc(C(=O)CSc2nc3ccccc3o2)c(C)n1C1CC1 was read as FMDV antiviral 9%, LASV entry inh inconclusive, Marburg entry inh inconclusive and HCMV antiviral 3.
Screening O=C(c1cc(C(F)(F)F)cc(C(F)(F)F)c1)N1CCC2(CC1)CCN(c1ccncc1)CC2 returned FMDV antiviral -12%.
`CCOC(=O)CN1C(=O)[C@@]2(CC(C)=C[C@@H](COCc3ccccc3)O2)c2ccccc21` gave LASV entry inh inconclusive and Marburg entry inh 7%[14.2 µM].
`Cc1ccc(-c2[nH]nc(N)c2N=Nc2ccccc2C)cc1` gave FMDV antiviral 3%, LASV entry inh inconclusive, Marburg entry inh 8.2µM* and HCMV antiviral -65*.
`Cc1cc(C)c(S(=O)(=O)Nc2ccccc2-c2ccccc2)c(C)c1` gave FMDV antiviral inconclusive, LASV entry inh inconclusive, Marburg entry inh inconclusive and HCMV antiviral -79*.
CCOC(=O)N1CCN(S(=O)(=O)c2ccc(C(=O)N(CCN(C)C)c3nc4ccc(Cl)cc4s3)cc2)CC1 was read as FMDV antiviral 9% and HCMV antiviral -25.
Screening Nc1ncnc2c1ncn2[C@@H]1O[C@H](COP(=O)(O)OP(=O)(O)CP(=O)(O)O)[C@@H](O)[C@H]1O returned FMDV antiviral 22%.
`COc1ccc(-c2noc(N3CCC(C(=O)NC(C)c4ccccc4)CC3)n2)cc1` (stereo unspecified) gave FMDV antiviral inconclusive and HCMV antiviral -63*.
Screening COc1cc(NC(=O)c2cccc3c2C(=O)N(C2CCCCC2)C3)cc(OC)c1OC returned FMDV antiviral inconclusive, LASV entry inh inconclusive, Marburg entry inh inconclusive and HCMV antiviral -91*.
For Cc1cc(N2CCCCC2)nc2ccc(NC(=O)c3cccc(F)c3)cc12 the results were FMDV antiviral -10%, LASV entry inh inconclusive, Marburg entry inh inconclusive and HCMV antiviral -80*.
`CCCCn1c(SCc2ccc(Cl)cc2)nc2c1c(=O)[nH]c(=O)n2C` gave FMDV antiviral 35µM*, LASV entry inh inconclusive, Marburg entry inh inconclusive and HCMV antiviral 34.
CCNC(=S)Nc1ccc2c(c1)c(=O)n(C)n2Cc1cccc(C(F)(F)F)c1 was read as FMDV antiviral -14% and HCMV antiviral -7.
`Nc1nc2c(nc(Br)n2[C@@H]2O[C@H]3COP(=O)(O)O[C@H]3[C@@H]2O)c(=O)[nH]1` gave FMDV antiviral -4%.
Screening O=c1[nH]c2cccnc2n1-c1cccc([N+](=O)[O-])c1 returned FMDV antiviral -11%, LASV entry inh 4%, Marburg entry inh 13%[46.1 µM] and HCMV antiviral -85*.
For C#CCN(C[C@@H]1[C@@H](OC(=O)NCCCCCC)[C@@H](OC(=O)NCCCCCC)Cn2c(=O)ccc(=O)n21)S(=O)(=O)c1ccc(C)cc1 the results were FMDV antiviral 13µM* and HCMV antiviral -104*.
For O=C(c1cc(COc2cccc3cnccc23)on1)N1CCCC(CCCO)C1 (stereo unspecified) the results were FMDV antiviral 32µM* and HCMV antiviral -86*.
COc1ccc(NC(=O)c2cc(N3C(=O)C4C5CCC(C5)C4C3=O)ccc2Cl)c(OC)c1 (stereo unspecified) was read as FMDV antiviral 4%, LASV entry inh -6%[46.1 µM], Marburg entry inh -8%[46.1 µM] and HCMV antiviral -21.
`Nc1cc(=O)[nH]c(SCc2ccc(Cl)cc2Cl)n1` gave FMDV antiviral inconclusive and HCMV antiviral -60*.
O=C1NC(=O)c2c1c(-c1ccccc1)cc1[nH]c3ccc(O)cc3c21 was read as FMDV antiviral -35%.
For C=CCN1CCc2cc(O)c(O)cc2[C@H](c2ccccc2)C1 the results were FMDV antiviral -1% and Marburg entry inh inconclusive.
Screening O=C(NNC1=C(C(=O)C(F)(F)F)CCC1)c1ccccc1Cl returned FMDV antiviral 0%, LASV entry inh 8%, Marburg entry inh 9% and HCMV antiviral inconclusive.
Screening CC(=O)N1CCN(c2ccc(NCc3ccc(C)cc3)cc2)CC1 returned FMDV antiviral -15%, LASV entry inh -6%, Marburg entry inh 15% and HCMV antiviral -4.
Cc1ccc(C(=O)Nc2ccc3nc(N4CCCCC4)cc(C)c3c2)cc1F was read as FMDV antiviral -26%, LASV entry inh 13%[46.1 µM] and HCMV antiviral inconclusive.
For CCCCN1C2=C(C(=O)CCC2)C(c2ccc(Cl)c(Cl)c2)C2=C1c1ccccc1C2=O (stereo unspecified) the results were FMDV antiviral 5%, LASV entry inh 2.3µM*, Marburg entry inh inconclusive and HCMV antiviral 6.
For Cc1ccc2cc(CNC(C)c3cccc4ccccc34)c(N3CCC(O)CC3)nc2c1 (stereo unspecified) the results were FMDV antiviral 0%.
COC(=O)C1=C(C)N(C)C(=NCc2ccc(OC)cc2)NC1c1ccc(F)cc1 (stereo unspecified) was read as HCMV antiviral -4.
For CCCOc1cccc(-c2cc(C(=O)N/N=C/c3cccnc3)c3ccccc3n2)c1 the results were FMDV antiviral inconclusive, LASV entry inh inconclusive, Marburg entry inh inconclusive and HCMV antiviral -83*.
`CC(C)(C)NC(=O)CN(Cc1cccs1)C(=O)C1COc2ccccc2O1` (stereo unspecified) gave FMDV antiviral 19%, LASV entry inh -20%, Marburg entry inh 0% and HCMV antiviral 29.
